ERK AVP block = blocks ERK signaling stimulated by vasopressin; HEK293-V1b, vasopressin-stimulated pERK AlphaScreen; Potency, µM (highest dose often 57.5 µM), for the others: at the highest dose activity, negative = inhibition, most hits filed as inhibitors; 72,000 compounds, 0.99% hits; AID 995; also: nearly all actives have a fitted effect of over 55% in size
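V1b-HEK293 cells; cpd 30 min 37C; 25 nM vasopressin 5 min; lyse 10 min; AlphaScreen beads 5 hr RT. Normalized to DMSO basal and 25 nM vasopressin; AC50 by Hill fit.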
Bst PK mod = alters activity of Bacillus stearothermophilus pyruvate kinase | purified pyruvate kinase, luminescence ATP production; ribose 5-phosphate activator present at AC10 | Potency, µM | 51,000 compounds, 1.2% hits; in the data active = potency below about 11 µM; inconclusive = mostly about 12 µM to 25 µM;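 the screen sought inhibitors and activators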;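 also: scaled between full activation by ribose 5 phosphate and full inhibition by luteolin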
Tau filament bind = tau filament binding. recombinant tau filaments, thioflavin S fluorescence, 15 h; filaments grown with octadecylsulfate alongside compound. Potency, µM (top dose mostly 57.1 µM), without a hit: at the highest dose activity change, negative = inhibition. P10636. 71,000 compounds, 2% hits. AID 596;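 also: actives lower thioflavin S fluorescence by blocking filaments or displacing dye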
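Thioflavine S fluorescence (ex 450, em 510 nm) reports filaments formed from 1 uM human tau plus 30 uM ODS over 15 h at 37 C (10 mM HEPES pH 7.4, 100 mM NaCl, 5 mM DTT); compounds displacing dye or blocking filaments lower signal.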
Pol III holo inh = DNA polymerase III holoenzyme inhibition; Potency, µM (highest dose often 57.1 µM), for the others: at the top dose activity change, negative = inhibition; 71,000 compounds, 0.25% hits; reconstituted DNA polymerase III holoenzyme replication, biochemical; AID 603
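Reconstituted *E. coli* holoenzyme (0.35 nM Pol III, 1 nM beta, 154 nM SSB, 2 nM primase) was preincubated with compound for 15 min at RT. Synthesis on 1.4 nM ssM13Gori ran 35 min, then was stopped with PicoGreen/EDTA and read as dsDNA fluorescence.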
ALOX15 inhib = inhibitors of human 15-lipoxygenase (ALOX15). purified 15hLO-1, xylenol orange hydroperoxide absorbance. Potency, µM (highest dose often 57.1 µM), for inactives: top-dose activity change, negative = inhibition, usual class: inhibitors. P16050. 74,000 compounds, 1.4% hits; also: nearly all actives have a fitted effect of over 55% in size
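Inhibition is scored from a chromogenic endpoint. After 15 min enzyme-compound contact, arachidonic acid (50 uM final) reacts 6 min with 40 nM 15hLO-1 at room temperature, then Fe-XO reagent is added for 30 min and absorbance ratio recorded.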
FLuc inh = blocks Photinus pyralis firefly luciferase activity; Potency, µM (top dose mostly 57.1 µM), for the others: at the highest dose activity change, negative = inhibition, actives largely listed as inhibitors; AID 411; purified firefly luciferase, luminescence, 8 min; 72,000 compounds, 2.2% hits; P08659; also: nearly all actives have a fitted effect of over 40% in size
Target sequence (P08659 whole entry, looked up): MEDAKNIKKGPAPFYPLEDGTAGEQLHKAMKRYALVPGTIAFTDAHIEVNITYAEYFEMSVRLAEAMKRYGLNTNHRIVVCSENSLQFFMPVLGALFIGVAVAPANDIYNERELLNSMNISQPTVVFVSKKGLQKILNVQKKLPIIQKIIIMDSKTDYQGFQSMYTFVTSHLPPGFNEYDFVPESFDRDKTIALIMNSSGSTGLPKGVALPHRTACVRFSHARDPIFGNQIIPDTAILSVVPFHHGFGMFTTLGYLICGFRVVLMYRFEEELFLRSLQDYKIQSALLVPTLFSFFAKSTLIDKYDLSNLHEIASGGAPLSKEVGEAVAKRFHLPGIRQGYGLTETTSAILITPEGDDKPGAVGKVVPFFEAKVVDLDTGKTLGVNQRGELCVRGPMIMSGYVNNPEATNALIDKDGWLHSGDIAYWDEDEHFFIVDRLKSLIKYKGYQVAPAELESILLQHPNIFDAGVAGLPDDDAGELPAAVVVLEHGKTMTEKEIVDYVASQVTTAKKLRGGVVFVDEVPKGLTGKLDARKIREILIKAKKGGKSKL
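Titration-based qHTS; buffer 50 mM imidazole pH 7.2, 50 mM KCl, 7 mM MgCl2, 10 uM ATP, 0.01% Tween 20, 0.05% BSA; luciferase/luciferin detector mix added after compound; 8 min, ambient; luminescence.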
* marks the source's active call; other numbers are inactive results; i = inactive; ? = inconclusive; · = not tested or not shown; [ ] = another dose, or the depositor's remark. Hits are enriched below; roughly 6% of the tested compounds scored in any of these assays. Unless noted, calls follow the shape of the dose curve; as a rule, active = well fitted curve in the direction sought with a large enough effect; inconclusive = small, poorly fitted or top-dose-only effect, or another doubt; inactive = no such curve, though single readings can be large; an effect the other way counts as inactive or inconclusive. Unless noted, % is scaled to controls: 0 for no effect and ±100 for the full control effect; potency is read from the fitted curve at half-maximal effect.

SMILES | ERK AVP block | Bst PK mod | Tau filament bind | Pol III holo inh | ALOX15 inhib | FLuc inh
CC(=O)OCC1OC(C#CCC2CCCCC2)C=CC1OC(C)=O (configuration not stated) | -4%[11.5 µM] | · | · | · | 9%[11.4 µM] | ·
CC1CCCO1 (configuration not stated) | -15% | · | -17% | -5% | -5% | ·
COc1cc(S(=O)(=O)Nc2ccccc2C)ccc1Cl | ? | >57 | 13µM* | -4% | -25% | 4%
CC[N+](CC)(CC)CCOc1ccc(/C=C\c2ccccc2)cc1 | 4% | · | -63% | -3% | 16µM* | -1%
Cc1ccc(S(=O)(=O)c2cc3c(=O)n4ccccc4nc3n(Cc3ccco3)c2=N)cc1C | 19% | >57 | i | -20% | 32µM* | 1%
COC(=O)c1ccc(NC(=O)C2CCCN2S(=O)(=O)c2ccc(C)cc2)cc1 (configuration not stated) | 25µM* | · | 4% | -2% | -3% | 0%
CNc1ccccc1 | 23% | · | -6% | 0% | -2% | ·
CCOC(=O)CSc1nc(-c2ccc3c(c2)OCO3)ccc1C#N | · | 4.3* | · | · | · | 4µM*
CO[C@@H]1COC(=O)C/C=C\[C@H](C)COC(=O)[C@H](C)NC(=O)C/C=C\[C@H]1C | 8%[11.5 µM] | · | · | · | 3%[11.4 µM] | 1%[11.4 µM]
CCOc1ccc(NC(=O)c2ccncc2)cc1 | 10% | · | 4% | 0% | 5% | -10%
COc1ccc(OC)c(N2C(=O)C(Cl)=C(N3CCCCC3)C2=O)c1 | -28% | · | -6%[11.4 µM] | 2%[11.4 µM] | -6%[11.4 µM] | -5%
COc1ccc2[nH]c3c(=O)n(CCCCC(=O)NCCN4CCCC4)c(=S)[nH]c3c2c1 | -9% | · | 151% | -10% | 10µM* | -4%
CSc1snc(SCC(N)=O)c1C#N | ? | >57 | 3% | 3% | -4% | 7%
Cn1c(CNc2ccccc2O)nc2ccccc21 | · | · | -13% | -13% | 18% | -13%
NC(=O)c1ccccc1NC(=O)CS(=O)(=O)Cc1ccccc1 | -22% | 3* | 16% | -1% | -9% | 0%
Cc1noc(C)c1-c1nccc(N2CCN(C)CC2)n1 | -27% | · | -2% | -4% | 9% | -3%[2.29 µM]
O=c1c(-c2ccc(O[C@@H]3O[C@H](CO)[C@@H](O)[C@H](O)[C@H]3O)cc2)coc2cc(O)cc(O)c12 | 3% | · | · | · | -6%[25.6 µM] | ·
COc1ccc(S(=O)(=O)N(C(C)=O)c2ccc3oc(=O)sc3c2)cc1 | 2% | >57 | -1% | -10% | 5µM* | -4%
O=C(Cc1ccccc1)Nc1nc(-c2cccs2)cs1 | 24% | · | 6% | 3% | -28% | -26%
Cc1cc(C(=O)Nc2ccc3c(c2)OCO3)cs1 | 4% | i | -24% | 1% | -19% | 16µM*
COc1ccc(N/C(C)=C2/C(=O)C(=O)N(CCO)C2c2ccc(Br)cc2)cc1 (configuration not stated) | 0% | >57 | 16µM* | -11% | -6% | 3%
CCCOCC(C)O (configuration not stated) | 8% | · | -1% | 0% | -7% | ·
COC(=O)c1nn(-c2ccc(-c3ccccc3)cc2)cc1O | ? | · | 99% | -5% | ? | 3.2µM*
Cc1noc(C)c1-c1ccc2ncnc(N3CCOCC3)c2c1 | -19% | · | -5% | 1% | 8% | 0%[2.29 µM]
Cc1cnc(CNc2nc(-c3ccc(C(=O)N(C)C)cc3)nc3ccccc23)cn1 | 1% | · | -12% | -7% | -4% | -9%[2.29 µM]
ICCc1ccccc1 | 44% | · | 2% | -5% | 13µM* | ·
COc1ccc(CCNc2nc(C)nc3c2oc2ccccc23)cc1OC | 13µM* | i | 20% | -6% | -8% | -1%
C[C@@H]1C[C@@]2(C)Oc3ccccc3[C@H]3OC[C@]1(COC(=O)Nc1ccccc1)[C@@H](C)[C@@H]32 | · | · | ? | -6% | · | 0%[11.4 µM]

Bioassay records from PubChem.
